Some test systems named below: DU-145 prostate; K-562 leukemia; MALME-3M melanoma; MDA-MB-231 breast; RXF 393 renal; SF-268 CNS; SF-295 CNS; SF-539 CNS; UACC-257 melanoma; M14 melanoma.
What all share (assay): NCI-60 one-dose screen, 48 h (100 = growth as untreated, 0 = no growth, -100 = all killed)
Conditions in all cases: 10 µM unless noted

The panel holds about 83,000 compounds, 20% with a hit somewhere; the sample as a whole holds those more often.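 For each line, cells grew in 96-well plates with the test compound present at a single concentration for 48 hours.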 Unmarked numbers belong to inactive results. Active and inactive are the calls of the source. The calls were made as follows: active = growth percent below 10; inactive = the rest.

For the compound `CC/C(=C(/c1ccc(Cl)cc1)c1ccc(OCCN2CCOCC2)cc1)c1ccccc1`, the growth with DU-145 prostate was 98.4%; with K-562 leukemia, 63.7%; in the test on MALME-3M melanoma it was 104%; in the test on MDA-MB-231 breast, 95.5%; in the test with RXF 393 renal it was 107%; in the test with SF-268 CNS, 90.5%. Also, the growth was 97.1% in the test on SF-295 CNS, 104% with SF-539 CNS, 98.8% in the test with UACC-257 melanoma and 99.5% in the test with M14 melanoma.

`COc1ccc(Oc2nc(Nc3ccc(N4CCOCC4)cc3)ncc2NC(=O)c2cccc(C(F)(F)F)c2)cc1`: the growth in the test on DU-145 prostate is 91.9%; in the test on K-562 leukemia it was 56%; in the test on MALME-3M melanoma, 97.5%; in the test on MDA-MB-231 breast, 69.1%; with RXF 393 renal it was 65.6%; with SF-268 CNS, 89.5%. The growth with SF-295 CNS is 85.6%; in the test on SF-539 CNS, 77.3%; with UACC-257 melanoma it was 98.2%; with M14 melanoma, 80.7%.

Turning to `CN1CCN(c2ccc(Nc3ncc(C(N)=O)c(NCCCNC(=O)C4CCC4)n3)cc2)CC1`, the growth in the test with DU-145 prostate is 67.6%; in the test with K-562 leukemia, 41.7%; with MALME-3M melanoma, 76.6%; with MDA-MB-231 breast it was 11.6%; in the test on RXF 393 renal it was 20.4%; in the test with SF-268 CNS, 80.6%. In addition, the growth with SF-295 CNS was 81.3%; in the test with SF-539 CNS it was 11.1%; with UACC-257 melanoma, 119%; with M14 melanoma, 80%.

Turning to `CCC(=C(c1ccc(OCCCN(C)C)cc1)c1ccc(OCCCN(C)C)cc1)c1ccc(Cl)cc1`, the growth is -90.8% (active) with DU-145 prostate; 0.345% (active) with K-562 leukemia; -79.6% (active) in the test on MALME-3M melanoma; -85% (active) in the test on MDA-MB-231 breast; -82.7% (active) with RXF 393 renal; -78.3% (active) in the test with SF-268 CNS. The growth is -87.4% (active) with SF-295 CNS, -93.2% (active) in the test on SF-539 CNS, -77.1% (active) with UACC-257 melanoma and -83.5% (active) in the test with M14 melanoma.

Consider `Cc1ccc(-c2nc3nc(-c4ccccc4)nc(N4CCCNCC4)c3o2)cc1`, for which the growth with DU-145 prostate is -25.5% (active); with K-562 leukemia it was -76.4% (active); in the test with MALME-3M melanoma it was -85.5% (active); with MDA-MB-231 breast, -86.9% (active); in the test on RXF 393 renal, -73.2% (active); in the test with SF-268 CNS, -26.3% (active). For the same compound, the growth with SF-295 CNS is -87.3% (active); with SF-539 CNS, -88.5% (active); in the test on UACC-257 melanoma, 4.04% (active); with M14 melanoma it was -93.9% (active).

Regarding `Cc1ccc(C(=O)Nc2ccc(CN3CCN(C)CC3)c(C(F)(F)F)c2)cc1C#Cc1cnc(N)cc1C#N`, the growth is -53.1% (active) in the test on DU-145 prostate; -41.5% (active) in the test with K-562 leukemia; -79.2% (active) with MALME-3M melanoma; -67% (active) in the test with MDA-MB-231 breast; -88.6% (active) in the test on RXF 393 renal; -14.7% (active) in the test on SF-268 CNS. Also, the growth in the test with SF-295 CNS was -68.1% (active); in the test on SF-539 CNS it was -94.8% (active); in the test with UACC-257 melanoma, -23.6% (active); in the test with M14 melanoma, -80.8% (active).

As for `CCCc1cc(C(N)=S)ccn1`, the growth in the test with DU-145 prostate is 109%; in the test with K-562 leukemia, 95.3%; with MALME-3M melanoma, 93.7%; in the test with MDA-MB-231 breast, 115%; in the test on RXF 393 renal it was 111%; in the test with SF-268 CNS, 114%. For the same compound, the growth in the test on SF-295 CNS was 99.1%; with SF-539 CNS it was 100%; in the test on UACC-257 melanoma, 112%; with M14 melanoma, 102%.

As to `Cc1nc2sc(C(=O)Nc3cccc(Cl)c3C)c(N)c2cc1C(O)c1ccccc1` (stereo not given), the growth with DU-145 prostate is 10.7%; with K-562 leukemia it was 6.05% (active); with MALME-3M melanoma, 50.2%; in the test on MDA-MB-231 breast, 15.3%; with RXF 393 renal it was 46.2%; in the test on SF-268 CNS, 24%. Besides, the growth in the test with SF-295 CNS was 26.9%; in the test with SF-539 CNS, 0.0688% (active); with UACC-257 melanoma, 57%; with M14 melanoma, 7.42% (active).

On to `COc1ccc(-c2ccc(-c3ccc(C(=N)N)cn3)s2)cc1Cl`, for which the growth is -47% (active) in the test on DU-145 prostate; -47.8% (active) with K-562 leukemia; -88% (active) in the test with MALME-3M melanoma; -77.9% (active) in the test on MDA-MB-231 breast; 64.5% in the test with RXF 393 renal; -30.5% (active) in the test with SF-268 CNS. Further, the growth in the test on SF-295 CNS was -80.9% (active); in the test on SF-539 CNS, -93.5% (active); in the test on UACC-257 melanoma, -60.8% (active); in the test with M14 melanoma it was -81.7% (active).

For `C=C(C)[C@@H]1CC[C@]2(C(=O)O)CC[C@]3(C)[C@H](CC[C@@H]4[C@@]5(C)CCC(N)C(C)(C)[C@@H]5CC[C@]43C)[C@@H]12` (stereo not given in full), the growth in the test on DU-145 prostate is 33.1%; in the test with K-562 leukemia, -28.2% (active); in the test with MALME-3M melanoma, -61.3% (active); with MDA-MB-231 breast, 18.3%; in the test on RXF 393 renal, 81.3%; in the test with SF-268 CNS, 91.3%. In addition, the growth in the test on SF-295 CNS is 73.7%; in the test on SF-539 CNS, 96.5%; in the test on UACC-257 melanoma, 93.2%; with M14 melanoma it was 27.1%.

Take `O=C1/C(=C/c2ccc(-c3ccccc3C(F)(F)F)o2)SC(=S)N1CCc1ccc(O)cc1`: the growth with DU-145 prostate is 66.2%; in the test on K-562 leukemia, 17.5%; with MALME-3M melanoma, 32.2%; in the test with MDA-MB-231 breast it was 67%; in the test on RXF 393 renal, 71.2%; with SF-268 CNS, 51.4%. In addition, the growth was 54.4% in the test on SF-295 CNS, 54.2% with SF-539 CNS, 67% with UACC-257 melanoma and 34.4% with M14 melanoma.
